Measurements: PubChem BioAssay AID1851 (National Center for Advancing Translational Sciences (NCATS), 2009)
The whole screen tested about 16,000 compounds, of which about 5,800 (36%) were called active. Inconclusive results (about 23%) are left out. The call rests on the fitted dose curve; in most records, active means well fitted curve in the direction sought with a large enough effect; inconclusive means small, poorly fitted or top-dose-only effect, or effect the other way; inactive means no such curve, though single readings can be large or run the other way. The list shows a part of the results.

Biological target: Cytochrome P450 2C19 (Homo sapiens) (UniProt P33261)
Experiment: Cytochrome panel assay with activity outcomes
Details: recombinant CYP, pro-luciferin dealkylation, luminescence, p450-cyp2c19; series mostly up to 57.1 µM; activity, negative = inhibition: at the top concentration
On the % scale 0 is the no-effect control and ±100 the full control effect.

Chain of Cytochrome P450 2C19 (Homo sapiens) (P33261 whole entry, looked up): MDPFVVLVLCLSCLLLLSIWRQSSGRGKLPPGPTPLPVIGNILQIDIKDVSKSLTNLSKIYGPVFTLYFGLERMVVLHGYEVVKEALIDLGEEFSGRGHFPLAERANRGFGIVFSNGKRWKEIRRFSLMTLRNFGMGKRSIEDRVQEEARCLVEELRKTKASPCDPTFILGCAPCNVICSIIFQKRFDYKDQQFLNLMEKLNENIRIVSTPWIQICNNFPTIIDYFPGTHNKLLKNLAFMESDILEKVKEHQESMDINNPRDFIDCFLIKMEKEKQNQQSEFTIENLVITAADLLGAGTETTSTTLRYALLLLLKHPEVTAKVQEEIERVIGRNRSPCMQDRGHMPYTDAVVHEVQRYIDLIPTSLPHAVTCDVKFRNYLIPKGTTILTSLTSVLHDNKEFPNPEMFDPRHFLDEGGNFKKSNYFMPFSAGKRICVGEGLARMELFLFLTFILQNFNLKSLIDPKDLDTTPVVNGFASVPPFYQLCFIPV

AC50, active:
O=c1c2ccccc2nnn1CSc1nnnn1-c1ccccc1 7940 nM, O=c1c2ccccc2nnn1CSc1ccc2c(c1)OCCO2 1120 nM, Cc1cc(C)c(C#N)c(OCC(=O)c2ccc(Br)cc2)n1 3160 nM, C/C(=N\NC(=O)c1ccncc1)c1ccc2ccccc2c1O 501 nM, O=Nc1c(O)n(Cc2ccc(Cl)cc2)c2ccccc12 794 nM, O=Nc1c(O)n(Cc2cccc(Cl)c2)c2ccccc12 3550 nM, O=Nc1c(O)n(Cc2ccc(Cl)c(Cl)c2)c2ccccc12 891 nM, COc1ccc([N+](=O)[O-])cc1NCc1ccccc1C 2820 nM, Cc1cc([N+](=O)[O-])ccc1NCc1ccccc1 2000 nM, O=[N+]([O-])c1ccc(CS(=O)Cc2ccccc2)cc1 (stereo not drawn) 1260 nM, O=C1CC(N2CCOCC2)C(=O)N1c1cccc(Cl)c1 (stereo not drawn) 8910 nM, CO[C@@H]1/C=C\O[C@@]2(C)Oc3c(C)c(O)c4c(c3C2=O)C(=N[C@H]2CC[C@H](O)O[C@@H]2C)C=C(NC(=O)/C(C)=C\C(=O)[C@@H]2C[C@@H]2[C@@H](O)[C@H](C)[C@@H](O)[C@H](C)[C@H](OC(C)=O)[C@@H]1C)C4=O 2510 nM, Cc1ccc(N2C(=O)C(Cl)=C(NCc3ccccc3)C2=O)c(C)c1 3160 nM, c1ccc(CSc2ncnc3c2sc2nc(N4CCOCC4)c4c(c23)CCCC4)cc1 7080 nM

activity, negative = inhibition, inactive:
COC(=O)C1=C(C)NC(=O)NC1c1ccsc1 (stereo not drawn) -26.2%, N[C@H](CCC(=O)NCC(=O)O)C(=O)O -14.1%, COc1ccccc1-c1nc(N2CCN(C)CC2)c2ccccc2n1 1.78%, c1cncc(-c2cncnc2NC2CCNCC2)c1 -38.4%, CCN(CC)CCC[C@H](C)Nc1c2ccc(Cl)cc2nc2ccc(OC)cc12 18.9%, Cc1ccc(N2CCN(CCC(=O)O)CC2)cc1 10.7% [at 11.4 µM], O=C(O)CSCCc1ccccc1 6.64% [at 11.4 µM], O=C(O)c1cc(-c2ccc3cc4c(cc3c2)OCO4)nc2ccccc12 35.1% [at 11.4 µM], CCCc1c(-c2ccc(O)cc2)nn(-c2ccc(O)cc2)c1-c1ccc(O)cc1 38.6%
